Test results reported in PubChem BioAssay (NCI).
This is part of a sample that, as a whole, favours compounds with a hit. Of some 83,000 tested, about 20% had one in any assay.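 Compound tested at a single concentration for 48 hours in 96-well plates; a percent growth value below 10 was scored as active.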 Unmarked numbers belong to inactive results. Active and inactive are the calls of the source.

These molecules were tested on HL-60(TB) leukemia (assay: NCI-60 one-dose screen, 48 h (100 = growth as untreated, 0 = no growth, -100 = all killed)). Settings: 10 µM unless noted.
`CS(=O)(=O)Nc1cc(-c2ccc3ncnc(Nc4ccc5c(cnn5Cc5ccncc5)c4)c3c2)cnc1Cl` was tested, and the growth was 15.4%. `O=C(NCCNc1nccc(-c2c(-c3cccc(O)c3)nc3sccn23)n1)Nc1cc(C(F)(F)F)cc(C(F)(F)F)c1` gave a growth of 97.3%. In the case of `c1ccc(-c2nc(N3CCOCC3)c3c4c(sc3n2)CCCCC4)nc1`, the growth is reported as 79.2%. `Cn1cc(C(=O)NCCC(=N)N)cc1NC(=O)CN=C(N)N` showed a growth of 102%. For `CC1(c2ccccc2)NC(=O)N(NC(=O)CSc2nc(-c3cccs3)nc3ccccc23)C1=O` (stereo not given), the growth was 91.6%. In the case of `O=C1/C(=C/c2cc(F)cc(F)c2)Cc2cc(F)cc(F)c21`, the growth is reported as 122%. For `Nc1c(C(=O)Nc2ccccc2)sc2nc3c(cc12)CN(CCc1ccccc1)CC3`, the growth was 102%. `CCCCN1C(=O)CC(SC2CC(=O)N(CCCC)C2=O)C1=O` (stereo not given) gave a growth of 132%. `O=C(O)c1ccc(Cl)cc1Nc1ccc(F)cc1` showed a growth of 90.2%. `Cc1nn(-c2cc(=O)[nH]c3ccccc23)c(N)c1C#N` showed a growth of 102%. Work on `O=C(N(c1ccccc1)c1ccccc1)n1cc(I)c2nc(Cl)nc(Cl)c21` yielded a growth of 22.9%. With `Cc1ccc(C(=Nc2ccccc2)N=P(c2ccccc2)(c2ccccc2)c2ccccc2)cc1` the growth was -4.41% (active). With `O=C1CC(SC(=S)C2CCCC2=O)C(=O)N1` (stereo not given) the growth was 97%. With `CC(C)=CCNc1ncnc2c1ncn2C1OC(CO)C(O)C1O` (stereo not given) the growth was -40.7% [1 mM] (active). For `NC(=O)C1CCCN(Cc2c[nH]c3ccccc23)C1` (stereo not given), the growth was 102%. `NC(=S)N/N=C\c1nccc2c(C(F)(F)C(F)(F)C(F)(F)F)cccc12` was tested, and the growth was -49.4% (active). With `COc1ccc2cc(-c3cnc4nonc4n3)ccc2c1` the growth was -12% (active). `c1cc(C2=N[C@@H]3c4ccccc4C[C@@H]3O2)nc(C2=N[C@@H]3c4ccccc4C[C@@H]3O2)c1` showed a growth of 105%. For `COC(=O)/C(CCC=C(C)C)=C1\[C@@H](OC(C)=O)C[C@@]2(C)[C@H]1CC(=O)[C@H]1[C@@]3(C)CCC(N4CCCC4)[C@@H](C)[C@@H]3CC[C@@]12C` (stereo not given in full), the growth was -51.4% (active). Molecule `Cc1cc(C)c2c(NC(=O)Nc3ccc(Cl)c(Cl)c3)n[nH]c2n1` has a growth of 96.9%. With `O=c1c2cc(F)cc(Cl)c2sc2c(Cl)nc3ccccc3c12` the growth was 115%. `O=C(CCCC(=O)Nc1ccc(Cn2nnc3cc(Cl)c(Cl)cc32)cc1)Nc1ccc(CN2N=NC3C=C(Cl)C(Cl)=CC32)cc1` (stereo not given) gave a growth of 89.7%. Work on `C#CCn1cc(C=C2C(=O)N(C)C(=O)N(C)C2=O)c2cc(Cl)ccc21` yielded a growth of 105%. `COc1ccc(C(=O)C(CN(C)C)c2ccccc2)cc1` (stereo not given) was tested, and the growth was 3.71% (active). With `O=[N+]([O-])c1ccccc1Sc1ccccc1[N+](=O)[O-]` the growth was 111%. `Cc1nc(O)cc(=O)[nH]1` gave a growth of 97%. In the case of `COc1ccc(OC)c(/C=C/c2nc(=S)n(-c3ccc(Cl)cc3)[nH]2)c1`, the growth is reported as 4.33% (active). Work on `COc1cc(Cc2cc(OC)c(O)c(OC)c2)cc(OC)c1O` yielded a growth of 44%. In the case of `CCCc1cc2cc(-n3nc(C)c4c3CC(C)(C)CC4=O)cc(NC3CCSCC3)c2c(=O)[nH]1`, the growth is reported as 49.4%. In the case of `O=C(O)CN1C(=O)C=CC1=O`, the growth is reported as 96.9%. Work on `CCOC(=O)c1coc(C(=O)OCC)c1C(=O)OCC` yielded a growth of 105%. For `Cn1ccnc1C(=O)/C=C/c1ccc(CC(=O)Nc2ccc(S(F)(F)(F)(F)F)cc2)cc1`, the growth was -11.5% (active). `CN(CCC(=O)c1ccccc1)CCC(=O)c1ccccc1` showed a growth of 75.4%. With `Cc1cc(NS(=O)(=O)c2ccc(-c3cnc(C4CC4)o3)cc2)ccc1Cl` the growth was 0.815% (active). `N#C/C(=C(/O)CCCO)c1nc2ccccc2c(=O)[nH]1` gave a growth of 102%. Work on `C[N+](C)(C)c1ncnc2[n-]cnc12` yielded a growth of 103%. In the case of `COc1ccc(S(=O)(=O)N(Cc2ccc3c(n2)C=CC(C)(C)O3)C2CCC2)cc1OC`, the growth is reported as -13.5% (active). With `Cc1ccncc1C(=O)O` the growth was 106%. With `O=C(Nc1ccc2c(c1)-c1ccccc1C2)C1CC(=O)N(c2ccc3c(c2)OCO3)C1` (stereo not given) the growth was 112% [50 µM]. For `CCOc1cc(/C=C/C(=O)C(C(=O)/C=C/c2ccc(OC(=O)CNc3nc4ccccc4[nH]3)c(OCC)c2)C(=O)CNc2nc3ccccc3[nH]2)ccc1OC(=O)CNc1nc2ccccc2[nH]1`, the growth was -44.4% (active).
